# Source: PubChem (National Center for Advancing Translational Sciences (NCATS))
# The list is not random: actives were taken first. Their share in the collection is about 7.5%.
# ELG1 genotox = qHTS screen for small molecules that induce genotoxicity in human embryonic kidney (HEK293T) cells expressing luciferase-tagged ELG1. Potency, µM (series often up to 46 µM), for the others: top-dose activity change, positive = activation, hits mostly activators. actives 1.3% (n = 330,000). HEK293T ELG1-luciferase reporter, luminescence, 16 h; further: % of control where 0% means no effect; nearly all actives have a fitted effect of over 60% in size
#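 Cells (2,000/well) expressing the ELG1-luciferase fusion are dosed by pin tool and kept 16 hr at 37 °C, 5% CO2. Signal comes from ONE-Glo luciferase reagent after 30 min at room temperature.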
# NPC1 prom act = qHTS Assay for NPC1 Promoter Activators; AID 485313, 2010; actives 2.4% (n = 320,000); Potency, µM (series often up to 9.22 µM), inactives show at the top dose activation, hits mostly activators; Huh7 NPC1 promoter luciferase reporter, 24 h; further: % of control where 0% means no effect; nearly all actives have a fitted effect of over 60% in size
#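 Huh7 reporter cells (NPC1 promoter driving luciferase) are dosed with compound for 24 h at 37 °C, 5% CO2; luciferase detection reagent is then added and luminescence measured after 10 min at ambient temperature.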
# Rab9 prom act = qHTS Assay for Rab9 Promoter Activators; Potency, µM (series often up to 9.22 µM), without a hit: top-dose activation, negative = inhibition, hits mostly activators; AID 485297, 2010; actives 2.8% (n = 320,000); Huh7 Rab9 promoter-luciferase reporter, luminescence, 24 h; further: % of control where 0% means no effect; nearly all actives have a fitted effect of over 60% in size
#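 Promoter activation is measured as luciferase luminescence in Huh7 cells stably transfected with a Rab9 promoter–luciferase construct, following 24 h compound exposure at 37 °C and 10 min reagent incubation at ambient temperature.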
# Luc counter = Counterscreen for Luciferase (Kinase-Glo TM) Inhibition. actives 0.28% (n = 200,000). Kinase-Glo luciferase, ATP luminescence, 8 min. Potency, µM (highest dose often 38.3 µM), without a hit: top-dose activity change, negative = inhibition, usual class: inhibitors. Luciferin 4-monooxygenase (Photuris pensylvanica), Q27757; further: on the % scale 0 is the no-effect control and ±100 the full control effect; nearly all actives have a fitted effect of over 60% in size
#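 Compound is pinned into ATP-containing buffer (10 uM ATP, imidazole pH 7.2, 7 mM MgCl2). Kinase-Glo luciferase reagent is then added. Light output is recorded following an 8-min room-temperature incubation.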
# FLuc modulator = qHTS profiling assay for firefly luciferase inhibitor/activator using purifed enzyme and Km concentrations of substrates (counterscreen for miR-21 project); purified FLuc, Km substrates, luminescence inhibition; Potency, µM (doses to about 57.5 µM), inactives show at the highest dose activity change, negative = inhibition, hits mostly inhibitors; actives 6.9% (n = 360,000); AID 588342, 2011;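 further: plate controls were vehicle for no effect and reference inhibitor for full effect; nearly all actives have a fitted effect of over 55% in size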
# Target sequence (P08659 whole entry, looked up): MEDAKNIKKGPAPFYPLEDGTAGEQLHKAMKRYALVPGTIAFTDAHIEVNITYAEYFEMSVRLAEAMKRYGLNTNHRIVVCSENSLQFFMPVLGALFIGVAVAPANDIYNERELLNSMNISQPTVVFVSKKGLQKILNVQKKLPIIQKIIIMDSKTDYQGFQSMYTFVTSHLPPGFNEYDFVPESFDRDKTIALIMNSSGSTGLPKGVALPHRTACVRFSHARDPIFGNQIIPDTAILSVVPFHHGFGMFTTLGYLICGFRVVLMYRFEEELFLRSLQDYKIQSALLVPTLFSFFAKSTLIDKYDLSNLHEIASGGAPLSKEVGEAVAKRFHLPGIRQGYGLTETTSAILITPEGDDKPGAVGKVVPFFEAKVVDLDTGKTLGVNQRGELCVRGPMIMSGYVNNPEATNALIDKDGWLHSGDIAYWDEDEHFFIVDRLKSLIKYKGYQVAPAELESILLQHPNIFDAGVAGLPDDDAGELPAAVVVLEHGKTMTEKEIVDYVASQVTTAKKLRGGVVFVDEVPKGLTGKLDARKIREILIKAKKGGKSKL
#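 Purified P. pyralis luciferase (10nM final) with 10uM D-luciferin and 10uM ATP (Km levels) in 50mM Tris acetate pH 7.5, 10mM Mg acetate, 0.01% Tween-20, 0.05% BSA; qHTS 6-point titration, ~60 µM downward; luminescence read.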
# SMN2 splice enh = qHTS Assay for Enhancers of SMN2 Splice Variant Expression; HEK293 SMN2-luciferase splicing reporter, luminescence, 30-36 h; Potency, µM (top dose mostly 46.1 µM), for the others: at the top dose activity change, positive = activation, hits mostly activators; actives 2.8% (n = 210,000); further: % of control where 0% means no effect; nearly all actives have a fitted effect of over 55% in size
#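 qHTS luciferase splicing reporter: luminescence rises when SMN2 exon 7 is included in transfected HEK293 cells. Compound exposure lasted 30-36 h at 37C, with 4.5 mM final sodium butyrate as control, followed by a ONE-Glo read.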
# Numbers without * were called inactive; ? = inconclusive; . = not tested or not shown; [ ] = dose if it differs, or a comment. The call rests on the fitted dose curve; in most records, active means well fitted curve in the direction sought with a large enough effect; inconclusive means small, poorly fitted or top-dose-only effect, or another doubt; inactive means no such curve, though single readings can be large; an effect the other way counts as inactive or inconclusive. Potency means the concentration at half of the fitted maximal effect.
SMILES,ELG1 genotox,NPC1 prom act,Rab9 prom act,Luc counter,FLuc modulator,SMN2 splice enh
COc1ccccc1-c1noc(CCC(=O)Nc2cc(C(F)(F)F)ccc2Cl)n1,-16%,1%,8%,-1%,19µM*,-38%
COCCN1C(=O)/C(=C/c2ccc(N3CCCC3)cc2)SC1=S,8%,?,?,-10%,?,14%
COc1ccc(OC)c(NC(=O)Cn2c(C)nc3ccccc3c2=O)c1,?,3.2µM*,19%,0%,9.5µM*,.
C=CCSc1nc(N)c2c(C)c(C)sc2n1,?,18%,24%,-2%,12µM*,-5%
CNC1CC(N)[C@H](O)[C@@H](O[C@@H]2OC(CO)C3OC4(OC(C(N)CO)C(O)C(O)C4O)O[C@@H]3[C@H]2O)C1O (stereo not given in full),.,.,.,-1%,.,7%
CCC(=O)Nc1ccc(-c2csc(NNC(C)=O)n2)cc1,0%,-5%,-3%,3%,-7%,-10%
Nc1nn2cc(-c3ccc(Br)cc3)nc2c2ccccc12,?,1.8µM*,2.2µM*,.,1.7µM*,.
COc1ccc(/C=C2\SC(=NCc3ccccc3)NC2=O)cc1,-1%,-2%,-2%,-7%,-13%,-10%
O=c1cccc2n1Cc1cc3ccccc3nc1-2,21µM*,3.2µM*,2.8µM*,-11%,19µM*,13µM*
Cc1ccc(C)c(OCCOCCn2c(-c3ccc(Br)cc3)nc3ccccc3c2=O)c1C,.,.,.,.,2%,7%
CCCCCc1nnc(NC(=O)C2=COCCO2)s1,?,2.8µM*,2.2µM*,.,19µM*,.
COc1ccc(-c2cc(C(=O)N/N=C\c3cc(OC)c(OC)c(OC)c3)[nH]n2)cc1,.,.,.,-3%,.,.
N#Cc1ccccc1NC(=O)COc1ccc2c(c1)OCO2,?,4µM*,3.5µM*,.,21µM*,.
COc1cc(/C=N/NC(=O)c2cccnc2)cc2c1OCO2,1%,-1%,6%,.,-4%,.
Cn1c(-c2ccc(F)c(F)c2)cc2onc(-c3ccccc3)c2c1=O,2.3µM*,0.79µM*,1.1µM*,.,1.3µM*,.
COc1ccc(Br)cc1Cn1nnc(C(=O)Nc2ccc3c(c2)OCCO3)c1N,-7%,0%,-2%,.,?,.
O=S(=O)(/N=C(/NC(=S)Nc1ccccc1)c1ccccc1)c1ccc(Cl)cc1,?,22%,27%,.,24µM*,.
Cc1cccc(C(=O)Nc2cc3nn(-c4ccc(C(C)C)cc4)nc3cc2C)c1,.,.,.,.,2.1µM*,9%
CC(C(=O)Nc1ccc(C(=O)O)cc1)N1C(=O)c2ccccc2C1=O (stereo not given),0%,3%,-2%,1%,0%,3%
O=C(CSc1ncc(S(=O)(=O)c2ccccc2)c(=O)[nH]1)Nc1ccccc1Cl,-1%,-2%,-2%,.,3%,.
O=C(CSc1nc(O)c(C2CCCCC2)c(=O)[nH]1)Nc1ccccc1Cl,-9%,-2%,0%,.,2%,.
COc1ccc2nc3c(cc2c1)c(NC(=O)c1cccs1)nn3CC(C)C,-1%,-3%,19%,-1%,7.6µM*,13%
Cc1ccc(C)c(NC(=O)CCc2c(C)nn(-c3ccc(N4CCCCC4)nn3)c2C)c1,0%[9.26 µM],-2%,5%,.,?,.
O=C(Nc1nc(-c2ccccn2)cs1)c1ccc(Cl)s1,17%,3%,-1%,2%,17µM*,-66%
CCOc1ccc(/C=C2\SC(=S)N(CCC(=O)O)C2=O)cc1,0%,-11%,-31%,.,1.7µM*,.
SMILES,ELG1 genotox,NPC1 prom act,Rab9 prom act,Luc counter,FLuc modulator,SMN2 splice enh
COc1cccc(CNC(=O)CCC2CCCN(C(=O)c3cc4ccccc4o3)C2)c1 (stereo not given),11%,?,4.5µM*,.,13µM*,.
O=[N+]([O-])c1ccc(-[n+]2nc(-c3ccccc3)nn2-c2ccccc2)cc1,-10%,-2%,-1%,.,0%,.
Cc1cccc(N=Nc2cnc(N)s2)c1,?,3.2µM*,3.2µM*,.,6µM*,.
Cc1cccc(-c2nc(C#N)c(N3CCCCC3)o2)c1,?,?,?,.,13µM*,.
O=C(Nc1ccc(NC(=O)c2cccs2)c(Cl)c1)c1cccs1,?,?,?,.,17µM*,.
Cc1ccc2oc(C(=O)Nc3ccc(S(=O)(=O)Nc4onc(C)c4C)cc3)c(C)c2c1,?,24%,?,.,7.6µM*,.
NNC(=O)COc1ccc(F)cc1,-1%,-8%,-2%,-4%,5%,-5%[1.84 µM]
COc1ccc2cnn(-c3ccc(C)cc3)c(=O)c2c1OC,15µM*,?,?,-3%,24µM*,27%
COc1c(C)cccc1C(=O)Nc1ccc(N2CCN(S(C)(=O)=O)CC2)cc1,?,4µM*,3.2µM*,2%,15µM*,?
Cc1ccc2nc(CCCc3nc4ccc(C)cc4[nH]3)[nH]c2c1,-7%,1%,0%,.,?,.
COc1ccc(C(=O)CNc2ccccc2CO)cc1,?,10%,-3%,-27%,17µM*,?
COc1cccc(-c2cc(C(=O)NCc3ccccc3)[nH]n2)c1,.,.,.,.,21µM*,.
CCCCc1c(O)n(-c2ccccc2)[nH]c1=O,.,.,.,0%[39.9 µM],.,.
Cc1ccc(N(Cc2ccccc2)C(=O)c2cc(S(=O)(=O)N3CCOCC3)ccc2Cl)cc1,?,-4%,-4%,.,?,.
CCN(c1ccc(NS(=O)(=O)c2cc(Cl)ccc2Cl)cc1)C(C)C,5%,0%,13%,2%,-2%,-25%
O=c1[nH]c2ccccc2nc1/C=C/c1ccc(Cl)cc1,9.2µM*,3.2µM*,0.89µM*,.,?,.
O=C(NCc1ccco1)c1cc(-c2cccnc2)nc2ccccc12,-2%,-5%,-8%,1%,-5%,-7%
